Screening data (PubChem BioAssay)
An excerpt weighted towards active compounds, which were near 2.4% of everything screened.
D2 antag – HTS Assay for Allosteric Antagonists of the Human D2 Dopamine Receptor: Primary Screen for Antagonists. D(2) dopamine receptor (Homo sapiens), P14416. HEK293 TREx D2 cells, calcium flux, dopamine EC80. inhibition, % at 10 µM. 2% of 340,000 active; in the data active means inhibition above about 30%; inactive means below that, where a call was filed
Target sequence (P14416 whole entry, looked up): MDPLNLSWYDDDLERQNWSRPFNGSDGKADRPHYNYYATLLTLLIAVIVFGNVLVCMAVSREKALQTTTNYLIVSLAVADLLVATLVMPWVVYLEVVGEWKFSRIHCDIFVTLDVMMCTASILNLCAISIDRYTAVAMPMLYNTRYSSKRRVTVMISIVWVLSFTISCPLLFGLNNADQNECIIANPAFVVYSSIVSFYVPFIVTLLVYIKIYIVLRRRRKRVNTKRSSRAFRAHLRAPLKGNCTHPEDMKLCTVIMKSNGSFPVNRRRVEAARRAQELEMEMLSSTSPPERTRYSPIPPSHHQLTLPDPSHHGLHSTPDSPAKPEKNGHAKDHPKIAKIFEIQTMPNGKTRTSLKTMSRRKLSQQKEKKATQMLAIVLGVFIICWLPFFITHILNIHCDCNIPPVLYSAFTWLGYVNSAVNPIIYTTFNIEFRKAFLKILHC
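Inhibition of EC80 dopamine-driven calcium flux, recorded kinetically, defines activity here; cells are a tetracycline-induced HEK293 T-REx line expressing force-coupled D2.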
D2 ag-1 – HTS Assay for Allosteric Agonists of the Human D2 Dopamine Receptor: Primary Screen for Agonists | HEK293 T-REx D2 cells, calcium flux agonist mode | activation, % at 2 µM | 0.53% of 340,000 active | AID 485358, 2010;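 active means activation over 3 SD above normal in the single-dose calcium agonist read, cut at about 30% in these data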
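Agonism is scored from calcium flux in a force-coupled, inducible HEK293 cell line expressing D2, read kinetically for 180 s after compound addition against dopamine controls.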
D2 PAM-1 – HTS Assay for Positive Allosteric Modulators of the Human D2 Dopamine Receptor: Primary Screen for Potentiators; D(2) dopamine receptor (Homo sapiens), P14416; HEK293 T-REx D2, calcium flux, EC20 dopamine potentiation; potentiation, % at 10 µM; 0.34% of 340,000 active; AID 485347, 2010;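 active means potentiation over 3 SD above the plate norm, cut at about 30% in these data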
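Cells plated with tetracycline inducer and held overnight at 30 C; calcium dye loaded 30–90 min at room temperature; baseline taken, compound added and read 180 s; EC20 dopamine then added and read 180 s.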
D2 ag-2 – Beta-Arrestin HTS for Positive Allosteric Modulators of the Human D2 Dopamine Receptor: Agonists. activation, % (test concentration not listed). DiscoveRx PathHunter D2 beta-arrestin, luminescence, 90 min; 100% = 57 uM dopamine signal. 0.084% of 360,000 active; in the data active means activation above about 40%; inconclusive means between about 15% and that limit
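Agonist mode: compounds alone added to overnight-plated D2 PathHunter cells for 90 min at 37 C, with 57 uM final dopamine (EC100) defining full response. Beta-arrestin recruitment detected by chemiluminescent reagent, read after 1 h at ambient temperature.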
D2 PAM-2 – Beta-Arrestin HTS for Positive Allosteric Modulators of the Human D2 Dopamine Receptor: Potentiators; D(2) dopamine receptor (Homo sapiens), P14416; DiscoveRx D2 beta-arrestin cells, luminescence, 90 min; 100% = 57 uM dopamine signal; potentiation, % (concentration not given with the values); 0.23% of 360,000 active; AID 624464, 2012; in the data active means potentiation above about 50%; inconclusive means mostly about 30% to 49%
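PathHunter D2 cells, attached overnight at 37 deg C, received compound in DMSO plus dopamine at EC20 (50 nM final) for 90 min at 37 deg C. Beta-arrestin recruitment was read as luminescence after 1 h with detection reagent at ambient temperature.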
Hits are given with their value; 0 = inactive; ? = inconclusive; - = not tested or not shown.

SMILES | D2 antag | D2 ag-1 | D2 PAM-1 | D2 ag-2 | D2 PAM-2
O=c1c2ccccc2nnn1CSc1ccc2c(c1)OCCO2 | 0 | 0 | 43 | 0 | 0
Cc1cn2c(=O)c(S(=O)(=O)NCCc3ccccc3)c(C)nc2s1 | - | 0 | 0 | - | -
O=C(CC1NCCN(Cc2ccccc2)C1=O)Nc1ccc(Cl)cc1 (stereo unspecified) | 0 | 0 | 0 | 0 | 0
COc1ccc(C(C)=O)c(OC(=O)c2ccc(OC)c(OC)c2)c1 | 0 | 0 | 35.7 | 0 | 0
Cc1ccc(CNc2nc3ccc(Cl)cc3n3cnnc23)cc1 | - | - | 0 | - | -
Cc1ccc(C(=O)Nc2cccc(C(F)(F)F)c2)cc1Nc1cnccn1 | 59 | 0 | 0 | 0 | 0
COCCCNC(=O)c1cc2c(=O)n3cccc(C)c3nc2n(C(C)C)c1=N | 34 | 0 | 0 | 0 | 0
O=C(O)c1cccc(N/N=C/c2cccc3ccccc23)c1 | 0 | 0 | 47.4 | 0 | 0
COc1ccc(NS(=O)(=O)c2ccc(C)c(C(=O)NCC(c3ccco3)N(C)C)c2)cc1 (stereo unspecified) | 0 | 0 | 0 | 0 | 0
CCOC(=O)N1CCN(C(=O)c2ccc(NS(=O)(=O)c3ccc(F)cc3)cc2)CC1 | 0 | 0 | 0 | 0 | ?
O=C1CSc2ccc(S(=O)(=O)NCc3ccc(Cl)cc3)cc2N1 | 36 | 0 | 0 | 0 | 0
O=C(CSc1ncn[nH]1)NNC(=O)c1ccccc1 | 0 | 0 | 0 | 0 | 0
Cn1c(=O)n(CCCc2ccccc2)c(=O)c2c1nc1n2CCN1c1ccccc1 | - | 0 | 0 | - | -
Cc1ccc(-n2ncc3c(=O)[nH]c(SCC(=O)N4CCOCC4)nc32)cc1 | 0 | 0 | 0 | 0 | 0
O=C(Cc1ccccc1)Nc1ccc(Br)c(Cl)c1 | 0 | 0 | 31 | 0 | 0
Cc1ccc(/C=N\NC(=O)CCc2n[nH]c(=O)[nH]c2=O)o1 | 0 | 0 | 50.4 | 0 | 0
CC(C)CC(OC(=O)c1nsc(Cl)c1Cl)C(=O)NC1CCCC1 (stereo unspecified) | 69 | 0 | 0 | 0 | 0
COc1ccc(CNCc2ccc3c(c2)n(C)c(=O)n3C)cc1 | - | 0 | 0 | - | -
Cc1ccc(C2CCN(C(=S)Nc3cccc(C)c3)C2)cc1 (stereo unspecified) | 0 | 0 | 75 | 0 | 0
COc1cc2c(cc1NC(=O)CN1CCN(S(=O)(=O)c3ccc(C)cc3)CC1)oc1ccccc12 | 42 | 0 | 0 | 0 | 0
CNCCC=C1c2ccccc2CCc2ccccc21 | 42 | 0 | 0 | 0 | 0
CC(C)CNC(=S)NC1CC2CCC(C1)N2Cc1ccccc1 (stereo unspecified) | 89.9 | 0 | 0 | 0 | 0
CC(NC(=O)CN1C(=O)COc2ccc(S(=O)(=O)N3CCCCCC3)cc21)c1ccccc1 (stereo unspecified) | - | 0 | 0 | - | -
CC(=O)N1CCc2cc(Br)cc(S(=O)(=O)CCC(=O)N3CCN(c4ccccc4Cl)CC3)c21 | - | - | 0 | - | -
CN(C)/C=C/C(=O)c1ccc2noc(-c3cccc(F)c3)c2c1 | 0 | 0 | 0 | 46.2 | 0
SMILES | D2 antag | D2 ag-1 | D2 PAM-1 | D2 ag-2 | D2 PAM-2
Clc1ccccc1N1CCN(Cc2ccc(Br)o2)CC1 | - | - | - | 0 | 0
COC(=O)[C@@H]1C[C@@H]2CC[C@@H](O)C[C@@H]2N1Cc1ccc(OC)cc1 | 39 | 0 | 0 | 0 | 0
Cc1sc2nc(SCc3nc(-c4ccccc4)no3)n(-c3ccccc3)c(=O)c2c1C | 0 | 0 | 34 | 0 | 0
COc1ccc(OC)c(/C=C/C(=O)Nc2ccc3c(c2)CCC3)c1 | 49 | 0 | 0 | 0 | 0
CCCNC(=O)C1(C)CCCN(C(=O)c2cccc(Cl)c2)C1 (stereo unspecified) | - | - | - | 0 | 0
CCC(C(=O)NCCc1ccccc1)n1nc(C)c2sc3ccccc3c2c1=O (stereo unspecified) | - | 0 | 0 | - | -
CCC(C)NC(=O)c1ccc(NC(=O)C2=C(C)OCCS2)cc1 (stereo unspecified) | 44 | 0 | 0 | 0 | 0
COc1cccc(C(=O)NC2CC3CCCC(C2)N3Cc2ccc(F)cc2)c1 (stereo unspecified) | - | - | - | 0 | 0
CCc1cccc(C)c1NC(=O)CSc1nnc(C)o1 | 0 | 0 | 37.3 | 0 | 0
Cc1nn2c(=O)cc(COC(=O)c3ccc(NC(=O)c4cccs4)cc3)nc2s1 | - | 0 | 0 | - | -
O=C(CSCc1ccccc1Cl)NN=C1CCCCCC1 | 38 | 0 | 0 | 0 | 0
CCCn1ccc2c(OCC(=O)Nc3cc(C)ccc3C)cccc2c1=O | - | 0 | - | - | -
COc1nnc(-c2ccc(N3CCCCC3)c(NC(=O)COc3ccccc3)c2)c2ccccc12 | - | - | - | 0 | 0
COc1ccccc1CCNC(=O)C(=O)NCC1OCCN1S(=O)(=O)c1ccc(Cl)cc1 (stereo unspecified) | 36 | 0 | 0 | 0 | 0
Cc1cccc(-n2c(-c3ccco3)nc3nc4ccccc4nc32)c1 | 70 | 0 | 0 | - | -
Cc1cc(NC(=O)CCSc2nc(-c3ccco3)cc(C(F)(F)F)n2)no1 | 0 | 0 | 0 | 0 | 0
CCCCn1c(N)c(N(CC(C)C)C(=O)C2=COCCO2)c(=O)[nH]c1=O | 0 | 0 | 0 | 0 | 0
CNc1snc(C)c1C(=O)OCC(=O)N(C)c1ccccc1 | 0 | 0 | 0 | 0 | 0
Cc1ccc(COc2coc(CN3CCN(C(=O)c4ccco4)CC3)cc2=O)cc1 | 0 | 0 | 0 | 0 | 0
O=C(CSc1nc(O)c(Cc2ccccc2)c(=O)[nH]1)Nc1ccccc1 | 0 | 0 | 0 | 0 | 0
Cn1cc(/C=N/NC(=O)c2cc3cc(Br)ccc3o2)c2ccccc21 | 65.6 | 0 | 0 | 0 | 0
Cc1ccc(C(=O)NNC(=O)c2csc(N3CCOCC3)n2)o1 | 0 | 0 | 0 | 0 | 0
O=c1cc(-c2ccc(OCc3ccccc3)cc2)oc2cc(OCc3ccccc3)cc(OCc3ccccc3)c12 | - | - | - | 0 | 0
CCOC(=O)c1sc(NC(=O)Nc2ccc(Cl)cc2)cc1C | 38 | - | 0 | 0 | 0
COc1ccccc1NC(=S)NNC(=O)c1nn(C)c(C)c1Cl | 82 | 0 | 0 | 0 | 0
COc1ccc(-c2[nH]nc3oc(=O)cc(C)c23)cc1 | 33 | 0 | 0 | 0 | 0
COc1ccc(S(=O)(=O)N2CCC3(CC2)CC(=O)c2ccccc2O3)cc1OC | 45 | 0 | 0 | 0 | 0
O=C(Cc1cccs1)Nc1cc(S(=O)(=O)N2CCCCC2)ccc1Cl | 0 | 0 | 76.6 | 0 | 0
O=C(N/N=C/c1cccc([N+](=O)[O-])c1)c1cc2ccccc2o1 | 32.9 | 0 | 0 | 0 | 0
